In paper PMC5540273 (PLoS ONE, 2017):

Assays:
Conditions in all cases: concentration: 1 μM, replicates: in singlicate; n = 1
[1] = system: T1, PCTK2
T1 construct: gene CDK17

[2] = system: T2, PCTK3
T2 construct: gene CDK18

[3] = system: PDGFRA
[4] = system: PDGFRB
[5] = system: PDPK1
[6] = system: PFTAIRE2
[7] = system: T3, PFTK1
T3 construct: gene CDK14

[8] = system: PHKG1
[9] = system: PHKG2
[10] = system: PIK3C2B
[11] = system: PIK3C2G
[12] = system: PIK3CA
[13] = system: PIK3CB
[14] = system: PIK3CD
[15] = system: PIK3CG
[16] = system: T4, PIK4CB
T4 construct: gene PI4KB

[17] = system: PIKFYVE
[18] = system: PIM1
[19] = system: PIM2
[20] = system: PIM3
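Note: KINOMEscan kinase panel screen.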

Row | SMILES | %Inh [1] | %Inh [2] | %Inh [3] | %Inh [4] | %Inh [5] | %Inh [6] | %Inh [7] | %Inh [8] | %Inh [9] | %Inh [10] | %Inh [11] | %Inh [12] | %Inh [13] | %Inh [14] | %Inh [15] | %Inh [16] | %Inh [17] | %Inh [18] | %Inh [19] | %Inh [20]
1 | COC(=O)Nc1nc2cc(Oc3ccc(NC(=O)Nc4cccc(SC)c4)cc3)ccc2[nH]1.Cl [GW697999] | 6% | 26% | 99.4% | 100% | 0% | 15% | 20% | 3% | 34% | 0% | 85% | 0% | 0% | 0% | 0% | 0% | 0% | 12% | 0% | 0%
2 | Nc1ncc(-c2ccc3nccc(-c4ccncc4)c3c2)cc1S(=O)(=O)N1CCCCC1 [GSK1693850] | 26% | 0% | 0% | 22% | 0% | 48% | 47% | 0% | 14% | 100% | 99.8% | 100% | 96.9% | 100% | 100% | 95.9% | 0% | 8% | 0% | 0%
3 | COc1ccc(NC(=O)c2ccoc2)cc1-c1ccc(C(=O)NCC2CC2)cc1 [GW810437] | 9% | 0% | 21% | 4% | 0% | 13% | 47% | 0% | 0% | 14% | 0% | 9% | 24% | 0% | 12% | 20% | 31% | 0% | 12% | 0%
4 | CCNc1nccc(-c2c(-c3ccc(F)cc3)ncn2C2CCN(C)CC2)n1 | 0% | 0% | 0% | 0% | 15% | 0% | 1% | 1% | 12% | 1% | 26% | 0% | 0% | 0% | 10% | 0% | 0% | 6% | 4% | 30%
5 | CSc1ccc(NC2=C(c3ccc(Cl)cc3)C(=O)NC2=O)cc1 [SB-317658] | 0% | 0% | 3% | 31% | 17% | 4% | 8% | 0% | 0% | 0% | 15% | 0% | 24% | 54% | 0% | 27% | 0% | 1% | 0% | 12%
6 | CCn1c(-c2nonc2N)nc2c(-c3ccccc3)ncc(OCCCN)c21.O=C(O)C(F)(F)F.O=C(O)C(F)(F)F [GSK260205] | 0% | 0% | 18% | 98.8% | 0% | 0% | 13% | 0% | 0% | 1% | 9% | 0% | 0% | 1% | 0% | 0% | 98.8% | 62% | 2% | 44%
7 | CN(C)c1ncnc2nc[nH]c12 [SKF-31736] | 0% | 0% | 0% | 0% | 0% | 0% | 5% | 0% | 0% | 11% | 0% | 13% | 0% | 0% | 8% | 1% | 21% | 5% | 0% | 8%
8 | Nc1ncnc2scc(-c3ccc(NC(=O)Cc4cc(F)ccc4F)cc3)c12.O=C(O)C(F)(F)F [SB-731254-M] | 0% | 13% | 99.5% | 99.9% | 41% | 0% | 2% | 6% | 16% | 22% | 13% | 0% | 0% | 0% | 23% | 22% | 0% | 0% | 0% | 19%
9 | Cc1ccccc1CC(=O)N1CCc2cc(-c3cn(C)c4ncnc(N)c34)ccc21 [GSK2603346] | 0% | 3% | 64% | 99.4% | 67% | 5% | 3% | 0% | 0% | 77% | 0% | 0% | 0% | 25% | 0% | 0% | 0% | 0% | 0% | 0%
10 | Cc1cccc(Nc2nc(N[C@H]3CCCC[C@H]3N)ncc2C(N)=O)c1.Cl [GSK986310] | 17% | 24% | 12% | 80% | 3% | 24% | 29% | 33% | 44% | 0% | 0% | 0% | 0% | 0% | 3% | 0% | 0% | 43% | 56% | 88%
11 | Cn1cc(-c2cnc(N)c3c(-c4ccc5c(c4)CCN5C(=O)Cc4ccccc4)csc23)cn1 [GSK2593074] | 0% | 6% | 98.2% | 100% | 56% | 0% | 0% | 6% | 14% | 13% | 35% | 8% | 0% | 0% | 3% | 100% | 0% | 0% | 15% | 1%
12 | O=C(Nc1n[nH]c2nc(-c3ccccc3O)ccc12)C1CC1 [SB-711880] | 5% | 15% | 0% | 0% | 0% | 5% | 0% | 17% | 100% | 14% | 0% | 0% | 0% | 0% | 17% | 24% | 30% | 0% | 0% | 0%
13 | O=C(Nc1n[nH]c2cc(-c3cccs3)ccc12)C1CC1 [SB-731284] | 33% | 38% | 73% | 83% | 0% | 0% | 33% | 0% | 17% | 7% | 1% | 3% | 35% | 0% | 27% | 0% | 9% | 0% | 0% | 0%
14 | CC(C)c1nc(-c2cccc(NS(=O)(=O)c3c(F)cccc3F)c2)c(-c2ccnc(Nc3ccc(N4CCOCC4)nc3)n2)s1.Cl [GSK1723980] | 100% | 100% | 88% | 100% | 0% | 69% | 82% | 0% | 0% | 7% | 0% | 0% | 0% | 0% | 0% | 0% | 0% | 0% | 0% | 0%
